Test results as given in the antibiotic and cytotoxicity screens of Wong et al. (2023).
The whole screen tested about 39,000 compounds, of which about 1,500 (3.8%) were called active. Many of the other results were omitted from the sample, so actives are more common in it than they were.

system: HSkMC (human skeletal muscle cells); experiment: cytotoxicity call (relative viability < 0.9); settings: 10 µM

**Q.** Which cytotoxicity call does the source give for `O=C(C[C@@H]1C[C@@H]2c3cc(NC(=O)C4CCOCC4)ccc3O[C@@H]2[C@@H](CO)O1)NCc1ccc2c(c1)OCO2` here?
**A.** inactive

**Q.** Which cytotoxicity call does the source give for `O=C(C[C@@H]1C=C[C@H](NC(=O)c2ccc3c(c2)OCO3)[C@H](CO)O1)NCc1ccc(Oc2ccccc2)cc1` here?
**A.** inactive

**Q.** Which cytotoxicity call does the source give for `CC[C@@H](C)N[C@H]1CCS(=O)(=O)C1` here?
**A.** inactive

**Q.** Which cytotoxicity call does the source give for `C[C@H]1CN([C@@H](C)CO)C(=O)c2cc(NC(=O)Nc3ccc4c(c3)OCO4)ccc2O[C@H]1CN(C)Cc1ccc(Cl)c(Cl)c1` here?
**A.** inactive

**Q.** With `CC(C)(C)S(=O)N1Cc2cc(C(=O)N[C@@H]3CCN(Cc4ccccc4)C3)nc(-c3cccc(C#CCC4CCCC4)c3)c2[C@H]1CCO` (stereo partly specified) as the compound, how does the cytotoxicity call read?
**A.** active

**Q.** How did the cytotoxicity call turn out when `COc1ccc(NC(=O)Nc2ccc3c(c2)C(=O)N([C@@H](C)CO)C[C@H](C)[C@H](CN(C)Cc2ccc(C(=O)O)cc2)OCCCC[C@@H](C)O3)cc1` was run?
**A.** inactive

**Q.** Which cytotoxicity call does the source give for `CCCN(C)C[C@H]1OCCCC[C@@H](C)Oc2ccc(NS(C)(=O)=O)cc2C(=O)N([C@H](C)CO)C[C@@H]1C` here?
**A.** inactive

**Q.** How did the cytotoxicity call turn out when `COc1ccccc1C(=O)Nc1ccc2c(c1)C(=O)N(C)[C@@H]1CC[C@@H](CC(=O)NCc3ccc(Cl)c(Cl)c3)O[C@@H]1CO2` was run?
**A.** inactive

**Q.** With `C=CCN1C(=O)[C@]2(O[C@H](CCO)[C@@H]([Si](C)(C)c3ccc(OC)cc3)[C@@H]2C)c2cc(N(C=O)c3ccccc3)ccc21` as the compound, how does the cytotoxicity call read?
**A.** active

**Q.** `Cc1noc(C)c1NC(=O)Nc1ccc2c(c1)C(=O)N([C@@H](C)CO)C[C@@H](C)[C@H](CN(C)C(=O)NC1CCCCC1)OCCCC[C@H](C)O2` was tested. Which cytotoxicity call did it give?
**A.** inactive

**Q.** With `C[C@@H]1CN([C@H](C)CO)C(=O)c2cccc(NC(=O)Nc3ccc(C(F)(F)F)cc3)c2O[C@@H]1CN(C)CC1CCCCC1` as the compound, how does the cytotoxicity call read?
**A.** active

**Q.** `COc1ccc(NC(=O)Nc2ccc3c(c2)C(=O)N([C@@H](C)CO)C[C@H](C)[C@H](CN(C)C(=O)NC2CCCCC2)OCCCC[C@H](C)O3)cc1` was tested. Which cytotoxicity call did it give?
**A.** inactive

**Q.** `Cc1ccc(S(=O)(=O)N(C)C[C@@H]2Oc3ccc(NC(=O)Nc4ccc(C(F)(F)F)cc4)cc3CC(=O)N([C@H](C)CO)C[C@H]2C)cc1` was tested. Which cytotoxicity call did it give?
**A.** inactive

**Q.** How did the cytotoxicity call turn out when `FC(F)(F)c1ccccc1/N=C1\CCCc2ccccc21` was run?
**A.** inactive

**Q.** `CCCCCCCCCCCCCCCC[N+](C)(C)Cc1ccccc1.[Cl-]` was tested. Which cytotoxicity call did it give?
**A.** active

**Q.** With `C[C@@H]1CN([C@@H](C)CO)C(=O)c2c(c3ccccc3n2C)-c2ccccc2CO[C@@H]1CN(C)Cc1ccc(C(=O)O)cc1` as the compound, how does the cytotoxicity call read?
**A.** inactive

**Q.** How did the cytotoxicity call turn out when `COc1ccc(S(=O)(=O)Nc2ccc3c(c2)C(=O)N([C@H](C)CO)C[C@H](C)[C@H](CN(C)C(=O)Nc2ccccc2)OCCCC[C@H](C)O3)cc1` was run?
**A.** inactive

**Q.** Which cytotoxicity call does the source give for `Cc1noc(C)c1NC(=O)Nc1ccc2c(c1)C(=O)N([C@@H](C)CO)C[C@H](C)[C@@H](CN(C)C(=O)Nc1c(C)noc1C)OCCCC[C@H](C)O2` here?
**A.** inactive

**Q.** How did the cytotoxicity call turn out when `S=C1C=C(N2CCCCC2)C[C@H](c2ccc(Cl)cc2)S1` was run?
**A.** inactive

**Q.** How did the cytotoxicity call turn out when `C[C@H](CO)N1C[C@H](C)[C@H](CN(C)S(=O)(=O)c2ccc(Cl)cc2)Oc2c(NC(=O)c3ccc(-c4nccs4)cc3)cccc2C1=O` was run?
**A.** inactive

**Q.** How did the cytotoxicity call turn out when `COc1ccccc1-c1ccc2c(c1)O[C@@H](CN(C)CC1CCOCC1)[C@@H](C)CN([C@@H](C)CO)S2(=O)=O` was run?
**A.** inactive

**Q.** `COc1ccc(S(=O)(=O)N[C@@H]2C=C[C@H](CC(=O)N3CCC(Cc4ccccc4)CC3)O[C@@H]2CO)cc1` was tested. Which cytotoxicity call did it give?
**A.** inactive

**Q.** How did the cytotoxicity call turn out when `CN(C)C(=O)C1CCN(S(C)(=O)=O)CC1` was run?
**A.** inactive

**Q.** `C=C1C(=O)OC2C1CCC(C)=CCCC1(C)OC21` (stereo unspecified) was tested. Which cytotoxicity call did it give?
**A.** active

**Q.** `C[C@H](CO)N1C[C@H](C)[C@H](CN(C)CC2CCCCC2)Oc2c(NC(=O)Nc3ccc(C(F)(F)F)cc3)cccc2C1=O` was tested. Which cytotoxicity call did it give?
**A.** inactive

**Q.** `CO[C@H]1/C=C\O[C@@]2(C)Oc3c(C)c(O)c4c(O)c(c(/C=N/N=C/N5CCCCC5)c(O)c4c3C2=O)NC(=O)/C(C)=C\C=C/[C@H](C)[C@H](O)[C@@H](C)[C@@H](O)[C@@H](C)[C@H](OC(C)=O)[C@@H]1C` was tested. Which cytotoxicity call did it give?
**A.** active

**Q.** For `C=CCC[C@@H](Cc1ccc(F)cc1)C(=O)OC[C@@H](Cc1c[nH]c2ccccc12)NC(=O)[C@@H](CC=C)CC(=O)N(CCO)Cc1ccccc1`, which cytotoxicity call is on record?
**A.** active

**Q.** For `COc1ccc(C#Cc2ccc3c(c2)[C@]2(C(=O)N3)[C@H](C(=O)O)[C@H]3C(=O)O[C@H](c4ccccc4)[C@H](c4ccccc4)N3[C@@H]2c2ccccc2OCCO)cc1`, which cytotoxicity call is on record?
**A.** inactive

**Q.** For `CN(C)CC(=O)N1[C@@H]2Cn3c(ccc(-c4ccccc4)c3=O)[C@H]1[C@@H](C(=O)N1CCOCC1)[C@@H]2CO`, which cytotoxicity call is on record?
**A.** inactive

**Q.** Which cytotoxicity call does the source give for `C[C@H]1CN([C@@H](C)CO)C(=O)Cc2cc(NC(=O)Nc3ccc(C(F)(F)F)cc3)ccc2O[C@@H]1CN(C)C(=O)Nc1cccc2ccccc12` here?
**A.** inactive

**Q.** `C[C@H]1CN([C@@H](C)CO)C(=O)c2cccc(NC(=O)C3CCCCC3)c2O[C@@H]1CN(C)Cc1ccc(Cl)c(Cl)c1` was tested. Which cytotoxicity call did it give?
**A.** inactive

**Q.** Which cytotoxicity call does the source give for `CCCC#Cc1ccc2c(c1)O[C@@H](CN(C)Cc1ccc3c(c1)OCO3)[C@@H](C)CN([C@@H](C)CO)S2(=O)=O` here?
**A.** inactive

**Q.** With `Cc1ccc(S(=O)(=O)Nc2ccc3c(c2)CC(=O)N([C@H](C)CO)C[C@@H](C)[C@@H](CN(C)Cc2ccc(C(F)(F)F)cc2)O3)cc1` as the compound, how does the cytotoxicity call read?
**A.** active

**Q.** How did the cytotoxicity call turn out when `COC(=O)C(Cc1ccccc1)NC(=O)C(N)CC(=O)O` (stereo unspecified) was run?
**A.** inactive

**Q.** Which cytotoxicity call does the source give for `C[C@@H]1CN([C@@H](C)CO)C(=O)c2cc(NS(C)(=O)=O)ccc2O[C@@H]1CN(C)Cc1ccc(C(=O)Nc2ccccc2N)cc1` here?
**A.** inactive

**Q.** How did the cytotoxicity call turn out when `CC(=O)NCCn1cccc1` was run?
**A.** inactive

**Q.** With `O=C1CN(S(=O)(=O)Cc2ccccc2)C[C@@H]2[C@H](c3ccc(C#Cc4cccc(F)c4)cc3)[C@H](CO)N12` as the compound, how does the cytotoxicity call read?
**A.** inactive

**Q.** `O=C(C[C@@H]1CC[C@H]2[C@@H](COC[C@H](O)CN2S(=O)(=O)c2ccc(Cl)cc2)O1)NCCN1CCCC1` was tested. Which cytotoxicity call did it give?
**A.** inactive

**Q.** How did the cytotoxicity call turn out when `C[C@@H]1CN(C)C(=O)c2cccc(NC(=O)c3ccncc3)c2O[C@H]1CN(C)Cc1ccc(Oc2ccccc2)cc1` was run?
**A.** inactive

**Q.** Which cytotoxicity call does the source give for `C[C@H]1CN([C@@H](C)CO)C(=O)c2cccc(NC(=O)Nc3ccc(C(F)(F)F)cc3)c2O[C@@H]1CN(C)C(=O)Nc1ccc2c(c1)OCO2` here?
**A.** active
